From PubChem BioAssay
Calls of active or inactive are those of the source.

Key:
[1] = binders of probe aFSTL3 on microarray, primary screen, stem cell growth factor project, biochemical, small-molecule microarray, fluorescence 635/667 (AID 1064); settings: higher = more signal;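 note: measures binding of the biotinylated anti-FSTL3 antibody to printed compounds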
[2] = binders from COS7 lysate, DM2A8 probe, primary screen, torsin A project, cell lysate, small-molecule microarray, fluorescence 635/667 (AID 1065); settings: higher = more signal, COS7 lysate expressing mutant human TOR1A
[3] = binders of probe aFGF2 on microarray, primary screen, stem cell growth factor project, biochemical, small-molecule microarray, fluorescence 635/667 (AID 1067); settings: higher = more signal;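 note: measures binding of biotinylated aFGF2 protein to printed compounds on slides; z-score merges feature fluorescence and signal-to-noise across triplicate slides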
[4] = binders of probe aFGF10 on microarray, primary screen, stem cell growth factor project, biochemical, small-molecule microarray, fluorescence 635/667 (AID 1071); settings: higher = more signal;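 note: score merges 667 nm spot intensity and signal to noise from triplicate slides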
[5] = molecular target: Neurogenic locus notch homolog protein 2 (Homo sapiens) (UniProt Q04721); experiment: Notch2 binders on small-molecule microarrays, primary screen, biochemical, small-molecule microarray, 635 nm fluorescence, stem cell growth factors (AID 1073); settings: Notch2 binding, higher = more signal
Neurogenic locus notch homolog protein 2 (Homo sapiens), sequence (Q04721 whole entry, looked up, canonical isoform): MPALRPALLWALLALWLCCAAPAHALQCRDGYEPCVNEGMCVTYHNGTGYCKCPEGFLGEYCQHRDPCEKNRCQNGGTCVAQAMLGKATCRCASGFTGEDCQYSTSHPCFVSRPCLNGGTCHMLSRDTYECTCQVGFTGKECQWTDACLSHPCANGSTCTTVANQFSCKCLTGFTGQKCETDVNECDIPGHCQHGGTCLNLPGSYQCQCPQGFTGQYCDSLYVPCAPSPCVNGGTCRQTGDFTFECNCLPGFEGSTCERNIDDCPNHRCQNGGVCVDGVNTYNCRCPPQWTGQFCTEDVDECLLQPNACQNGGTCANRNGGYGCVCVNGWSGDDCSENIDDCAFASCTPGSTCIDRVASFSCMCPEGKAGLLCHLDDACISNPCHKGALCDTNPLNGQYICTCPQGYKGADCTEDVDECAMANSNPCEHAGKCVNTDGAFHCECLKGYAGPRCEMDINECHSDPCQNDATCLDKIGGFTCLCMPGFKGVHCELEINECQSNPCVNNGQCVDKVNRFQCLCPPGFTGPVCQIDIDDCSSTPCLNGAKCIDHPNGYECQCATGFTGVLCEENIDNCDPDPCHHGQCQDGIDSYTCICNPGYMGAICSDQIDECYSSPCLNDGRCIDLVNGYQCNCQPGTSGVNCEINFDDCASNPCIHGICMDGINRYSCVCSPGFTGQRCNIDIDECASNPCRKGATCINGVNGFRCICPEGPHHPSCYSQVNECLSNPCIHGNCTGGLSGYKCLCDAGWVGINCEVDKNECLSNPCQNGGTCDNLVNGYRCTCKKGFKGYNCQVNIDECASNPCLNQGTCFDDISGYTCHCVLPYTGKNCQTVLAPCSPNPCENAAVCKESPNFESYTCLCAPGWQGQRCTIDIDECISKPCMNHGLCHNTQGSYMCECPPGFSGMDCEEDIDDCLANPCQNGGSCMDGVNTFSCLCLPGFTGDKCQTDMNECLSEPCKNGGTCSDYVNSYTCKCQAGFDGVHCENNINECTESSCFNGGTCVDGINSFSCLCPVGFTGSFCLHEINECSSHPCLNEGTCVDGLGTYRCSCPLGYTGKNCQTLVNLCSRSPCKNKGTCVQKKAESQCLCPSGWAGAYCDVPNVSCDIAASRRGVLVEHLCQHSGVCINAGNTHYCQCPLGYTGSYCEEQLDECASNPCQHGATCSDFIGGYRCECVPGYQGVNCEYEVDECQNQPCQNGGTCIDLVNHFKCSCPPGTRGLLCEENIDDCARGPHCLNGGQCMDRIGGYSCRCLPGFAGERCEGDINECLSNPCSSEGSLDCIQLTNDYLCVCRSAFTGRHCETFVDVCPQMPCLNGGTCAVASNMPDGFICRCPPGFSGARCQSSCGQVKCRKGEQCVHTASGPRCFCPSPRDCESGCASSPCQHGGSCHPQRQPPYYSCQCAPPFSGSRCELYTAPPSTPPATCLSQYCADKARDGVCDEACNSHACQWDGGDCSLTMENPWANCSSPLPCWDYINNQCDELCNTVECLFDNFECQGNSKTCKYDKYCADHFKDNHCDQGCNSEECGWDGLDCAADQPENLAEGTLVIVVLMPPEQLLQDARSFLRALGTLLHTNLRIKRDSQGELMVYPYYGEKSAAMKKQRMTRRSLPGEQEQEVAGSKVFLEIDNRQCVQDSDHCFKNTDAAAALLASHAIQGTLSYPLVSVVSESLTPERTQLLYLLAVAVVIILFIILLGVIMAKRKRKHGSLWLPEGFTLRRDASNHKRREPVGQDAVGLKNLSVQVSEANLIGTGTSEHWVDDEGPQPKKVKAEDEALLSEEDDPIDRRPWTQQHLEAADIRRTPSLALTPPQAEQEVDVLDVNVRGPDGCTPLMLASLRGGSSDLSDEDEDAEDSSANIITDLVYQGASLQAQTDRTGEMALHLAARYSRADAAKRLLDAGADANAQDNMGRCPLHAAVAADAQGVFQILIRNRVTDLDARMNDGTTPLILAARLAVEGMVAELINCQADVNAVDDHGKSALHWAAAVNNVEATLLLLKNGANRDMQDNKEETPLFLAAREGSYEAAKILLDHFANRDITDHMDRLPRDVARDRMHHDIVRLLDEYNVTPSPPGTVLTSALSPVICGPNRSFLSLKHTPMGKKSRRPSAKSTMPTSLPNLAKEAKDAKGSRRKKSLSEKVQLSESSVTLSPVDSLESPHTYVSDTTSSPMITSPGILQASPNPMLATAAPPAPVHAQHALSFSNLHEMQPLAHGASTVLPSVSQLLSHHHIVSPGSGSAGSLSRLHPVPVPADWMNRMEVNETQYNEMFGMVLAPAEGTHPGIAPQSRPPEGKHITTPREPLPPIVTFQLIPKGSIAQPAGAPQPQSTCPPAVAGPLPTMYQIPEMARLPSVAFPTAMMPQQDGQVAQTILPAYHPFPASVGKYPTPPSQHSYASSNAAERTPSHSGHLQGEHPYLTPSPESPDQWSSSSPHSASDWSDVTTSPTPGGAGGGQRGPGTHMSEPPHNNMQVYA

[6] = molecular target: Pro-neuregulin-1, membrane-bound isoform (Homo sapiens) (UniProt Q02297); experiment: NRG1 binders on small-molecule microarrays, primary screen, psychiatric disease protein project, biochemical, small-molecule microarray, fluorescence 635/667 (AID 1075); settings: NRG1 binding, 635 nm fluorescence, higher = more signal;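 note: score combines 667 nm spot fluorescence with signal to noise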
[7] = system: Neuregulin-1 EGF-like domain; experiment: binders of neuregulin-1 EGF-like domain, primary screen, biochemical, small-molecule microarray, 635 nm fluorescence (AID 1081); settings: small-molecule microarray binding, higher = more signal;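 note: binding of the protein to compounds printed on small-molecule microarray slides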
[8] = FRG1 promoter luciferase signal modulators, primary screen, FRG1 inhibition for FSHD, cell-based, C2C12 myotubes, firefly/Renilla luciferase, luminescence (AID 1084); settings: higher = more signal, called active from +8 up or from −8 down
[9] = binders of probe aFST on microarray, primary screen, stem cell growth factor project, biochemical, small-molecule microarray, fluorescence 635/667 (AID 1086); settings: higher = more signal;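 note: score merges 667 nm fluorescence with signal-to-noise of each printed compound spot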
[10] = binders of probe aHhip on microarray, primary screen, stem cell growth factor project, biochemical, small-molecule microarray, fluorescence 635/667 (AID 1087); settings: higher = more signal;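 note: score merges spot fluorescence at 667nm with spot signal to noise ratio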
[11] = system: PRMT1 (protein arginine N-methyltransferase 1); experiment: PRMT1 binders on small-molecule microarrays, primary screen, biochemical, small-molecule microarray, 635 nm fluorescence (AID 1088); settings: small-molecule microarray binding, higher = more signal;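 note: binding of Prmt1 protein to compounds spotted on small-molecule microarray slides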
[12] = yeast growth modulation, basal conditions, primary screen, YJM789 clinical isolate, OD600, 24 h (AID 1089);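 note: growth of clinical yeast isolate S. cerevisiae YJM 789 seeded 1000 cells per well; test concentration not given here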; settings: S. cerevisiae YJM789 growth, higher = more signal, called active from +8 up or from −8 down
[13] = fission yeast growth modulation, primary screen, strain 972, OD600, 24 h, no modulator (AID 1090);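 note: basal condition with compound alone and no growth modifier present; test concentration not given here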; settings: S. pombe 972 growth, higher = more signal, called active from +8 up or from −8 down
[14] = S. cerevisiae growth modulation with rapamycin, primary screen, strain BY4716, OD600, 96 h (AID 1091); settings: higher = more signal, called active from +8 up or from −8 down; note: test concentration not given here
[15] = molecular target: Torsin-1A-interacting protein 2 (Homo sapiens) (UniProt Q8NFQ8); experiment: LULL1 binders on small-molecule microarray, primary screen, cell lysate, human LULL1 lysate, 635/667 nm fluorescence (AID 1092); settings: hLULL1 lysate binding, 635 nm fluorescence, higher = more signal;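 note: probe is lysate of COS7 cells overexpressing human LULL1; score merges per-feature 667 nm fluorescence with signal-to-noise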
[16] = E. coli growth modulation, two-sided OD650, primary screen, E. coli filamentation project, strain DRC41, 24 h (AID 1093); settings: OD650, 24 h, higher = more signal, called active from +8 up or from −8 down;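 note: MC1000 strain lacking acrAB efflux and sulA so SOS filamentation is blocked; test concentration not given here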
[17] = small-molecule microarray binders of probe aLefty2, primary screen, biochemical, biotinylated probe, 635/667 nm fluorescence (AID 1094); settings: higher = more signal;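 note: score merges spot fluorescence near 667 nm with spot signal-to-noise ratio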
[18] = system: Noggin (protein binding on small-molecule microarray); experiment: Noggin binders on small-molecule microarray, primary screen, biochemical, 635/667 nm fluorescence (AID 1095); settings: 635 nm fluorescence, higher = more signal;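 note: score merges 667 nm feature fluorescence with signal to noise over triplicate slides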
[19] = molecular target: Neurogenic locus notch homolog protein 3 (Homo sapiens) (UniProt Q9UM47); experiment: NOTCH3 binders on small-molecule microarray, primary screen, biochemical, 635/667 nm fluorescence (AID 1096); settings: NOTCH3 binding, 635 nm fluorescence, higher = more signal
Neurogenic locus notch homolog protein 3 (Homo sapiens), sequence (Q9UM47 whole entry, looked up): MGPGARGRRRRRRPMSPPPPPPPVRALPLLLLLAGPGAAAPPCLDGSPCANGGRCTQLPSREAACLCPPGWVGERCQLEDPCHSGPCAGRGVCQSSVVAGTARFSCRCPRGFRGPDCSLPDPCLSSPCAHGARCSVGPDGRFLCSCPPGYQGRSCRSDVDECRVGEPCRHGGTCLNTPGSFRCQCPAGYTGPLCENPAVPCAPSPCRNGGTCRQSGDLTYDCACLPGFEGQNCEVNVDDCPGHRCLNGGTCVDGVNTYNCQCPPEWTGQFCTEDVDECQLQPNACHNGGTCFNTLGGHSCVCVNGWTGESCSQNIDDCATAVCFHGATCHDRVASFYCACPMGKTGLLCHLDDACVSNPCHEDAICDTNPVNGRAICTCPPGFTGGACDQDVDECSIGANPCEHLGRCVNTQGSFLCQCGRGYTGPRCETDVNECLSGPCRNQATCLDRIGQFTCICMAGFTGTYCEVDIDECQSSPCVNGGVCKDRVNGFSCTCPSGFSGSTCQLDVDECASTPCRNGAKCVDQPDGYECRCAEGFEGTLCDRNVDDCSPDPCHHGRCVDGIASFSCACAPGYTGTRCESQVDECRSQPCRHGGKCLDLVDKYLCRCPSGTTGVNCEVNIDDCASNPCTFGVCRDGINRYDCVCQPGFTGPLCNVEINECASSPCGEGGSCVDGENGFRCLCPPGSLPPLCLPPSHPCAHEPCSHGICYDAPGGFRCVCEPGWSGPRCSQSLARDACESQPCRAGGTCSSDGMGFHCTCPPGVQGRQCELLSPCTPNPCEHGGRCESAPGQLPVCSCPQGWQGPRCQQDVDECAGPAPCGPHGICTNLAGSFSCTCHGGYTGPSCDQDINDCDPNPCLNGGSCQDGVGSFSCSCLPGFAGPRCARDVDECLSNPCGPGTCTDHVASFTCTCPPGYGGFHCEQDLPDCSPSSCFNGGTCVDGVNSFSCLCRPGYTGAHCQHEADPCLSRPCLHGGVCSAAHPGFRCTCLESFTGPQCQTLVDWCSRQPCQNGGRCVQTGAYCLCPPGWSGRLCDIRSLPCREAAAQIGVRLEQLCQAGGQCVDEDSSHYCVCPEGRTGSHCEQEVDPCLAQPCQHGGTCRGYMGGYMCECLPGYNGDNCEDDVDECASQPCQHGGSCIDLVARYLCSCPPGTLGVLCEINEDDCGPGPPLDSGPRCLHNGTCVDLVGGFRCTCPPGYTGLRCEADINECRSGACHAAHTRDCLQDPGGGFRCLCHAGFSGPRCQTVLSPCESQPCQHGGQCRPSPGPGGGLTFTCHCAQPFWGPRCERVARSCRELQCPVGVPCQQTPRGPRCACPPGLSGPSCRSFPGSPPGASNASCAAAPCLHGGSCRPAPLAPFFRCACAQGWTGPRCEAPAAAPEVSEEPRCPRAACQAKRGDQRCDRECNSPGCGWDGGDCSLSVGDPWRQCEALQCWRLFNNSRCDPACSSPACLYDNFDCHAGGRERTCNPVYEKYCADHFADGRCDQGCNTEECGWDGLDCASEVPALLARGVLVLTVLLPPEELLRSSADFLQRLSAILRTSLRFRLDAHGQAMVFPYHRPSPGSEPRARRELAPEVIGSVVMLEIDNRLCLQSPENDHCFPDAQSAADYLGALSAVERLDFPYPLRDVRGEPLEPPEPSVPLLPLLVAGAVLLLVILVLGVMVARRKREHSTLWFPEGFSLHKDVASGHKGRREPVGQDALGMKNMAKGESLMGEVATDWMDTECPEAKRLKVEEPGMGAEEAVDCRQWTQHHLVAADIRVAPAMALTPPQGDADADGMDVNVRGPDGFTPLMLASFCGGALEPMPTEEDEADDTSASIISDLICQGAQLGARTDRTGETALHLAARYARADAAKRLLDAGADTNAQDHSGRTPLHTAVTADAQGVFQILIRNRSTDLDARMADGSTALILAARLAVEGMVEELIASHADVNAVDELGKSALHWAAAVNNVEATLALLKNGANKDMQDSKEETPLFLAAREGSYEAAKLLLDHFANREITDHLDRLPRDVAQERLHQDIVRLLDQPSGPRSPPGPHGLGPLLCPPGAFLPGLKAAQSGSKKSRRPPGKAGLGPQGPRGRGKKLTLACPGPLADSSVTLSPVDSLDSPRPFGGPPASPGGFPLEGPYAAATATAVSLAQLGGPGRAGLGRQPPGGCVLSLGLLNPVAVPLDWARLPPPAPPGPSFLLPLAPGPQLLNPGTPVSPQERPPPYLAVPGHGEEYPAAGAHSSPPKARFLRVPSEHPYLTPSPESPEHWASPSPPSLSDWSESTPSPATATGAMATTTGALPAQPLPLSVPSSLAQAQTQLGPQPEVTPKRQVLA

[20] = small-molecule microarray binders of probe aEGFR, primary screen, biochemical, biotinylated probe, 635/667 nm fluorescence (AID 1097); settings: higher = more signal;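 note: probe is a biotinylated anti-EGFR antibody binding compounds printed on slides; score combines fluorescence near 667 nm and signal to noise of each spot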

Structure (SMILES) | composite z-score [1] | composite z-score [2] | composite z-score [3] | composite z-score [4] | composite z-score [5] | composite z-score [6] | composite z-score [7] | z-score [8] | composite z-score [9] | composite z-score [10] | composite z-score [11] | z-score [12] | z-score [13] | z-score [14] | composite z-score [15] | z-score [16] | composite z-score [17] | composite z-score [18] | composite z-score [19] | composite z-score [20]
CC(C)(C)N1C(=O)[C@H]2[C@H]3[C@H](O)[C@H](O)CC(=NOC[C@@H](O)COCc4ccco4)[C@H]3CC[C@H]2C1=O | 0.784 | 0.733 | -0.0423 | 0.227 | 0.0009 | 0.107 | 0.173 | -0.241 (inactive) | 0.616 | -0.0003 | 0.446 | 0.009 (inactive) | 0.287 (inactive) | -0.229 (inactive) | 0.937 | 0.697 (inactive) | 0.0913 | -0.192 | -0.0654 | -0.12
C=CC[C@@H]1C=C[C@H](ON=C(C)CCN2CCCc3nc(C)c(C)cc32)[C@@H](CO)O1 | 0.886 | 1.26 | 0.208 | 0.435 | 0.945 | -0.387 | 0.83 | 1.67 (inactive) | 1.48 | 1.31 | 1.4 | -0.367 (inactive) | 0.323 (inactive) | -0.184 (inactive) | 0.644 | 1.05 (inactive) | 0.475 | 1.09 | 0.946 | 0.142
COc1ccc2c(c1)O[C@@H](c1cccc(C(F)(F)F)c1)[C@H](O)C2=O | -0.609 | -0.184 | -0.131 | 0.452 | 0.242 | 0.0761 | 0.4 | -0.682 (inactive) | 0.0335 | -0.236 | 0.222 | -3.42 (inactive) | -6.34 (inactive) | -0.489 (inactive) | 1.19 | 1.2 (inactive) | -0.261 | 0.614 | 0.661 | 0.0251
CC(CCC(=O)OC[C@H]1O[C@H](C#Cc2ccccc2)C=C[C@@H]1Oc1ccc(C)cc1)=NOC(C)CN1CCCCc2nc(C)c(C)cc21 (stereo not given in full) | -0.172 | -0.116 | -0.211 | -0.12 | -0.565 | 0.904 | -0.491 | 0.49 (inactive) | -0.697 | -0.143 | 0.479 | -0.167 (inactive) | -0.324 (inactive) | -0.773 (inactive) | 0.238 | 0.136 (inactive) | -0.0454 | -0.0193 | -0.171 | -0.18
CC(CCN1CCc2nc(-c3ccccc3)c(-c3ccccc3)cc2C1)=NO[C@H](C)c1cn([C@H](CO)Cc2ccccc2)nn1 | -0.11 | 0.575 | -0.0569 | -0.332 | -0.54 | 0.164 | 0.299 | -0.327 (inactive) | -0.125 | -0.13 | 0.485 | -0.0115 (inactive) | -0.989 (inactive) | -4.22 (inactive) | 0.381 | 0.561 (inactive) | 0.0272 | 0.622 | -0.0395 | -0.122
COc1ccc(COC(=O)NN=C2C[C@@H](O)[C@@H](O)[C@@H]3[C@@H]4C(=O)N(C5CCCCC5)C(=O)[C@@H]4CC[C@@H]23)cc1 | 0.848 | -0.132 | -0.0883 | -0.176 | -0.515 | -0.112 | -0.313 | 0.468 (inactive) | 1.34 | -0.48 | 0.35 | -0.703 (inactive) | -1.86 (inactive) | -0.617 (inactive) | 0.611 | -1.03 (inactive) | 0.687 | 0.159 | -0.218 | -0.127
CO[C@@H]1COC(=O)[C@@H]2CCCN2C(=O)[C@@H](C)COC(=O)CCC[C@H]1C | -0.468 | 0.352 | -0.0836 | 0.367 | 0.997 | -0.0887 | 1.19 | -0.343 (inactive) | -0.288 | -0.0645 | 1.55 | -1.86 (inactive) | -0.875 (inactive) | -0.815 (inactive) | 0.871 | -0.76 (inactive) | -0.176 | 0.456 | 0.525 | 0.158
C[C@@H](c1ccccc1)N1C(=O)[C@H]2[C@H]3[C@H](O)[C@H](O)CC(=NNC(=O)OCc4ccccc4)[C@@H]3CC[C@H]2C1=O | -0.909 | 2.62 | -0.203 | -0.261 | -0.155 | -0.536 | 1.22 | -0.491 (inactive) | 0.0473 | 0.161 | 1.57 | -0.291 (inactive) | 0.452 (inactive) | 5.24 (inactive) | 0.0265 | 0.482 (inactive) | -0.19 | 1.89 | -0.11 | -0.508
CCN1C(C)=C(C(=O)OC)[C@@H](c2ccccc2)N2C(=O)[C@](O)(C(=O)OC)CC(C(C)=O)=C12 | -0.619 | 0.159 | -0.205 | 0.372 | 0.505 | -0.125 | -0.254 | -1.11 (inactive) | 0.101 | -0.0618 | 0.0774 | 0.02 (inactive) | -1.13 (inactive) | 0.712 (inactive) | -0.25 | 0.302 (inactive) | -0.313 | 0.768 | 0.534 | -0.0957
CCOC(=O)[C@H](CC(C)C)NC(=O)CCC1CC(OC(=O)NCCc2ccc(F)cc2)CC2(CCCC(COC(=O)NCCOC)O2)O1 (stereo not given in full) | 0.12 | 0.305 | -0.043 | 0.862 | 1.15 | 0.32 | 1.13 | 1.44 (inactive) | 0.158 | 0.0092 | 1.41 | 0.513 (inactive) | 1.13 (inactive) | 1.5 (inactive) | 1.7 | -1.02 (inactive) | -0.025 | 0.382 | 0.998 | -0.0975
